# Laboratory results published in PubChem BioAssay (NCI).
# Where “and” joins values, the source holds several entries; their conditions need not be identical. Equal entries are not always repeated. The panel holds about 83,000 compounds, 20% with a hit somewhere; the sample as a whole holds those more often.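 Single-dose data. Exposure time 48 hours. Values below 10 considered active.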 Calls of active or inactive are those of the source.
# System: NCI/ADR-RES ovarian
# Experiment: NCI-60 one-dose screen, 48 h (100 = growth as untreated, 0 = no growth, -100 = all killed)
# Settings: 100 µM
row,Compound,growth
1,CCN(Cc1ccccc1)c1ccc(/C=C2\COc3ccccc3C2=O)cc1,23.4% (inactive)
2,CC(=O)/C=C/c1ccc(OCc2ccc(C(C)(C)C)cc2)cc1,7.42% (active)
3,CC(=O)/C=C/c1ccc(N(CCO)Cc2ccc(C(C)(C)C)cc2)cc1,-88.3% (active)
4,O=C(/C=C/c1cccc(Oc2ccc(Cl)cc2)c1)c1ccccc1,-46.5% (active)
5,COc1ccc(C(=O)/C=C/c2ccc(OCc3cccc(C(F)(F)F)c3)c(OC)c2)cc1OC,-6.47% (active)
6,CC(=O)/C=C/c1ccc(OCc2ccc(Cl)cc2)cc1,18% (inactive)
7,COc1ccc(C(=O)/C=C/c2ccc(OCc3ccc(Cl)cc3)cc2)cc1OC,0.0169% (active)
8,CC(=O)/C=C/c1ccc(N(C)Cc2ccc(C(C)(C)C)cc2)cc1,-60.1% (active)

# System: T-47D breast
# Experiment: as above
# Settings: 10 µM
row,Compound,growth
1,CCN(Cc1ccccc1)c1ccc(/C=C2\COc3ccccc3C2=O)cc1,78.3% (inactive)
2,CC(=O)/C=C/c1ccc(OCc2ccc(C(C)(C)C)cc2)cc1,52.8% (inactive)
3,CC(=O)/C=C/c1ccc(N(CCO)Cc2ccc(C(C)(C)C)cc2)cc1,60.2% (inactive)
4,O=C(/C=C/c1cccc(Oc2ccc(Cl)cc2)c1)c1ccccc1,77% (inactive)
5,COc1ccc(C(=O)/C=C/c2ccc(OCc3cccc(C(F)(F)F)c3)c(OC)c2)cc1OC,54.2% (inactive)
6,CC(=O)/C=C/c1ccc(OCc2ccc(Cl)cc2)cc1,93.1% (inactive)
7,COc1ccc(C(=O)/C=C/c2ccc(OCc3ccc(Cl)cc3)cc2)cc1OC,73.8% (inactive)
8,CC(=O)/C=C/c1ccc(N(C)Cc2ccc(C(C)(C)C)cc2)cc1,62.5% (inactive)

# Same assay, conditions: 10 µM unless noted
row,Compound,growth
1,CCOC(=O)c1ccc(Nc2ncnc3c2cnn3-c2cccc(F)c2)cc1,100% (inactive)
2,O=S(=O)(O)c1ccc(N=Nc2ccc(N=Nc3cccc4ccccc34)c(S(=O)(=O)O)c2)cc1,81.3% (inactive)
3,CC[C@@H]1NC(=O)[C@H]([C@H](O)[C@H](C)C/C=C/c2ccc(CN3C(=O)C(C)=C(C)C3=O)cc2)N(C)C(=O)[C@H](C(C)C)N(C)C(=O)[C@H](CC(C)C)N(C)C(=O)[C@H](CC(C)C)N(C)C(=O)[C@@H](C)NC(=O)[C@H](C)NC(=O)[C@H](CC(C)C)N(C)C(=O)[C@H](C(C)C)NC(=O)[C@H](CC(C)C)N(C)C(=O)CN(C)C1=O,54.7% (inactive)
4,COc1nc(=O)n(C2C=CC(=O)O2)cc1F (stereo not given),41.7% (inactive)
5,COc1ccc(-c2csc(NC(=O)CN3CCN(CCO)CC3)n2)cc1NS(=O)(=O)c1cccc2c(N(C)C)cccc12,72% (inactive)
6,O=C1/C(=C/c2ccc(-c3cccc(C(F)(F)F)c3)o2)SC(=S)N1CCc1ccc(O)cc1,53.8% (inactive)
7,BrC1=C(Br)C(Br)(Br)C(Br)=C1Br,77.9% (inactive)
8,OCc1cc(CN2CCCCC2)c(O)c2ncccc12,57.4% (inactive)
9,COc1ccc(C2=C(CN)C(O)NC(=NCC(=O)c3ccc4ccccc4c3)N2)cc1 (stereo not given),101% (inactive)
10,N#CSc1c[nH]c2ccc(/C=C/C(=O)/C=C(/C=C/c3ccc4[nH]cc(SC#N)c4c3)OB(F)F)cc12,-7.65% (active)
11,COc1ccc(Oc2nc(Nc3ccc(N4CCOCC4)cc3)ncc2NC(=O)c2cc(OC)cc(OC)c2)cc1,93.6% (inactive)
12,COc1ccc2c(c1)oc1c(C)c3c(c(C)c12)C(=O)N(Nc1ccccc1)C3=O,88.1% (inactive)
13,COc1ccc(/C=C2/C(=O)N=C3N2NC(c2ccccc2)=CN3c2ccccc2)cc1,106% (inactive)
14,O=C1/C(=C/c2ccccc2[N+](=O)[O-])Cc2ccccc21,1.93% (active) and 64% (inactive)
15,COc1ccc2c(c1)CCNC21C(=O)Nc2c(Br)cc(Br)cc21 (stereo not given),90.3% (inactive)
16,O=C(N/N=C/c1ccc(O)cc1O)c1cccc(Nc2ccnc(C(F)(F)F)c2)c1,28.8% (inactive)
17,O=C(c1cccc(Br)c1)N1CCN(c2ccnc3cc(Cl)ccc23)CC1,44.4% (inactive)
18,CCCCCC#CC1OC23CCCCC2C(C#N)(C(=N)O3)C1(C#N)C#N (stereo not given),113% (inactive)
19,COc1ccc(-c2c[nH]c(C(=O)O)c2-c2cc(OC)c(OC)c(OC)c2)cc1,15.3% (inactive)
20,NC(N)=NC(N)=NCCCc1ccco1,106% (inactive)
21,CN1Cn2c(ccc2C(F)(F)F)C(=O)CS1(=O)=O,115% (inactive)
22,CCCc1cc(C(N)=S)ccn1,105% (inactive)
23,C#CCn1cnc2cnc(Nc3cccc(NC(=O)CCl)c3)nc21,5.42% [6.25 µM] (active)
24,CC1=C2[C@@H](CC1)[C@]1(C)O[C@@](C3CC3)(C[C@H]1OC(=O)CO)[C@H]2OC(=O)/C=C/c1ccccc1,82.2% (inactive)
25,CCCn1nc(C(=O)N2CCCCC2)c2c1CCC(N1CCC(c3ccncc3)CC1)C2 (stereo not given),99.5% (inactive)
26,Cc1c(O)c(O)cc2c3c(oc12)CC(c1ccc2c(c1)OCO2)CC3=O (stereo not given),67.4% (inactive)
27,COc1ccc(Nc2nn3c(SCC(=O)c4ccc(C)cc4)nnc3s2)cc1,73.2% (inactive)
28,N#Cc1c(-c2cccc(F)c2)cc(-c2cccnc2)[nH]c1=O,93.4% (inactive)
29,O=[N+]([O-])c1ccc2[nH]c3nccc(NCc4cccc(Cl)c4)c3c2c1,67.4% (inactive)
